Source: PubChem BioAssay AID1224921 (Broad Institute, 2016)
Out of some 1,400 compounds screened, about 350 (25%) were called active. Another 2% or so got no clear call; they are omitted. No rule for the calls is given here. The list is a sample of the results. Entries with a potency or affinity are not part of this list.

Assay: C. difficile growth inhibition, confirmation, 4-point retest (AID 1224921);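 also: plate controls were DMSO wells for no effect and levofloxacin 16 µg/mL wells for full effect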
Settings: Clostridioides difficile clinical isolate growth, OD600, 24 h, active compounds read low; at 30 µM unless noted

Max activity, inactive:
C[C@H](CO)N1C[C@H](C)[C@@H](CN(C)Cc2cccnc2)Oc2cc(C#CC3CC3)ccc2S1(=O)=O 21.4%
CCCN1C[C@@H](C)[C@H](OC)CN(C)C(=O)c2cc(NC(=O)c3ccc4c(c3)OCO4)ccc2OC[C@H]1C 14.6% [at 35 µM]
C[C@@H]1CN([C@H](C)CO)C(=O)c2ccccc2-c2ccccc2CO[C@H]1CN(C)C(=O)CCN(C)C -7.05% [at 0.5 µM]
COc1ccc(CN(C)C[C@H]2Oc3ccc(NC(=O)Nc4ccc(C(F)(F)F)cc4)cc3C(=O)N([C@@H](C)CO)C[C@H]2C)cc1 -5.09% [at 0.5 µM]
CO[C@@H]1CN(C)C(=O)c2ccc(NS(=O)(=O)c3ccccc3C)cc2OC[C@H](C)N(S(C)(=O)=O)C[C@H]1C -9.59% [at 8 µM]
CNC[C@@H]1Oc2cc(-c3cccnc3)ccc2S(=O)(=O)N([C@H](C)CO)C[C@H]1C 14.8%
C[C@H]1CN([C@@H](C)CO)C(=O)c2ccccc2-c2ccccc2CO[C@H]1CN(C)S(=O)(=O)c1ccsc1 -19.4%
Cc1ccc(-c2ccc3c(c2)O[C@H](CN(C)Cc2cccnc2)[C@H](C)CN([C@H](C)CO)S3(=O)=O)cc1 17.6%
CCCNC(=O)Nc1ccc2c(c1)C(=O)N(C)C[C@H](OC)[C@@H](C)CN(C)[C@@H](C)CO2 4.84% [at 8 µM]
COCCNC(=O)C[C@@H]1CC[C@H]2[C@@H](COc3ccc(NS(=O)(=O)c4ccc(Cl)cc4)cc3C(=O)N2C)O1 14.3%
CC(C)Cc1ccc(CN2CC[C@@H](NS(=O)(=O)c3ccccc3)C2)cc1 -12% [at 0.5 µM]
CCCNC(=O)Nc1ccc2c(c1)C(=O)N(C)C[C@H](OC)[C@@H](C)CN(C(C)=O)[C@H](C)CO2 -7.56% [at 1.95 µM]
CO[C@H]1CN(C)C(=O)c2ccc(NS(=O)(=O)c3ccc(C)cc3)cc2OC[C@H](C)N(C(=O)NC(C)C)C[C@H]1C -11.4% [at 1.95 µM]
C/C=C/c1ccc2c(c1)O[C@H](CN(C)C(=O)c1ccc(F)cc1)[C@H](C)CN([C@@H](C)CO)S2(=O)=O 18.5%
CO[C@H]1CN(C)C(=O)c2cc(NC(C)=O)ccc2OC[C@@H](C)N(Cc2nccs2)C[C@H]1C -12.5% [at 8 µM]
CO[C@@H]1CN(C)C(=O)c2cc(NC(C)=O)ccc2OC[C@H](C)N(CC2CCCCC2)C[C@@H]1C 16.5%
CC(=O)N[C@@H]1CC[C@H](CCNC(=O)Nc2ccc(C(F)(F)F)cc2)O[C@@H]1CO 16.8% [at 8 µM]
CC(=O)N[C@H]1CC[C@@H](CCNC(=O)Nc2ccc(C(F)(F)F)cc2)O[C@H]1CO 10.2% [at 7.5 µM]
C[C@H]1CN([C@@H](C)CO)S(=O)(=O)c2ccc(C3=CCCCC3)cc2O[C@H]1CN(C)C(=O)C1CCCCC1 30.6%
C[C@@H]1CN([C@H](C)CO)C(=O)c2cc(Br)cnc2O[C@H]1CN(C)C(=O)c1ccccc1 -3.07% [at 8 µM]
C[C@H]1CN([C@@H](C)CO)S(=O)(=O)c2ccc(C#CC3CCCCC3)cc2O[C@H]1CN(C)Cc1cccnc1 35.6%
CO[C@H]1CN(C)C(=O)c2cc(NC(=O)c3ccc(F)cc3)ccc2OC[C@@H](C)N(C(C)=O)C[C@H]1C -8.16% [at 1.95 µM]
C[C@H](C(=O)N(C)C[C@H]1OCc2ccccc2-c2ccccc2C(=O)N([C@@H](C)CO)C[C@H]1C)c1ccccc1 18.3%
C[C@@H]1CN([C@H](C)CO)C(=O)c2cc(NC(=O)Nc3cccc4ccccc34)ccc2O[C@@H](C)CCCCO[C@H]1CN(C)S(=O)(=O)c1ccc(F)cc1 36.9%
C[C@@H]1CN([C@@H](C)CO)C(=O)Cc2cc(NC(=O)NC3CCCCC3)ccc2O[C@@H]1CN(C)S(=O)(=O)c1ccc(Cl)cc1 20.4%
C[C@@H]1CN([C@@H](C)CO)S(=O)(=O)c2ccc(C#CC3CC3)cc2O[C@H]1CN(C)Cc1cccnc1 34.2%
CCCNC(=O)N1C[C@H](C)[C@@H](OC)CN(C)C(=O)c2cc(NC(C)=O)ccc2OC[C@@H]1C -10.9% [at 1.95 µM]
COc1ccc(NC(=O)N[C@@H]2C=C[C@H](CC(=O)NC3CCCCC3)O[C@@H]2CO)cc1 13.1% [at 1.95 µM]
CCC(=O)N(C)C[C@@H]1Oc2cc(C#CCC3CCCC3)ccc2S(=O)(=O)N([C@@H](C)CO)C[C@H]1C 27.8%
O=C(C[C@H]1C=C[C@H](NC(=O)CCN2CCCCC2)[C@H](CO)O1)Nc1ccc(-c2ccccc2)cc1 11.2%
CCCC#Cc1ccc([C@@H]2[C@H](C#N)N(S(=O)(=O)c3cccc(F)c3)[C@H]2CO)cc1 21.1%
COc1ccc(NC(=O)N(C)C[C@@H]2Oc3ncc(-c4cccnc4)cc3C(=O)N([C@@H](C)CO)C[C@@H]2C)cc1 -18.5% [at 8 µM]
CC(C)CC#Cc1ccc2c(c1)O[C@@H](CN(C)C(=O)c1ccccc1F)[C@@H](C)CN([C@@H](C)CO)S2(=O)=O 18%
O=C(C[C@H]1CC[C@H]2[C@@H](COC[C@@H](O)CN2Cc2cccc(Cl)c2)O1)NCC1CCCCC1 11.9% [at 8 µM]
COc1ccccc1S(=O)(=O)N(C)C[C@H]1Oc2cc(C#CCC(C)C)ccc2S(=O)(=O)N([C@@H](C)CO)C[C@@H]1C 10.5%
C[C@H]1CN([C@@H](C)CO)S(=O)(=O)c2ccc(Br)cc2O[C@@H]1CN(C)Cc1cccc(F)c1 41.5%
C[C@H]1CN([C@@H](C)CO)C(=O)c2c(c3ccccc3n2C)-c2ccccc2CO[C@H]1CN(C)S(=O)(=O)CC(F)(F)F 14.7%
CCCC(=O)Nc1ccc2c(c1)OC[C@H](C)N(Cc1ccncc1)C[C@@H](C)[C@H](OC)CN(C)C2=O 14.3%
CCCN1C[C@@H](C)[C@@H](OC)CN(C)C(=O)c2cc(NC(=O)CC)ccc2OC[C@H]1C -7.79% [at 0.5 µM]
CO[C@@H]1CN(C)C(=O)c2cc(NS(=O)(=O)c3cccc(F)c3)ccc2OC[C@@H](C)N(Cc2cc(F)ccc2F)C[C@@H]1C 14.2%
NC(=O)[C@@H]1[C@H]2C(=O)O[C@H](c3ccccc3)[C@H](c3ccccc3)N2[C@H](c2ccc(O)cc2)[C@@]12C(=O)Nc1ccc(C#CC3=CCCCC3)cc12 21.8%
CCCN1C[C@H](C)[C@@H](OC)CN(C)C(=O)c2ccc(NC(=O)Nc3c(C)noc3C)cc2OC[C@@H]1C 29.7%
C[C@@H]1CN([C@@H](C)CO)C(=O)c2ccccc2-c2ccccc2CO[C@H]1CN(C)C(=O)c1ccc(F)cc1 -6.68% [at 8 µM]
C[C@@H]1CN([C@@H](C)CO)C(=O)Cc2cc(NC(=O)c3ccncc3)ccc2O[C@@H]1CN(C)Cc1ccc(-c2ccccc2)cc1 41.4%
N#C[C@H]1[C@@H](c2ccc(C#CC3CCCCC3)cc2)[C@@H](CO)N1C(=O)Cc1ccccn1 24.3% [at 0.5 µM]
C[C@H](CO)N1C[C@H](C)[C@@H](CN(C)Cc2ccccc2)Oc2ccc(NS(C)(=O)=O)cc2CC1=O 28% [at 35 µM]
CO[C@@H]1CN(C)C(=O)c2ccc(NC(=O)c3ccc(F)cc3)cc2OC[C@@H](C)N(C(=O)c2ccc(F)cc2)C[C@@H]1C -7.95% [at 0.5 µM]
C[C@@H](NC(=O)C[C@H]1C=C[C@H](NC(=O)C2CCC2)[C@@H](CO)O1)c1ccccc1 -13.6% [at 0.5 µM]
CCC(=O)N1C[C@H](C)[C@H](OC)CN(C)C(=O)c2cc(NS(=O)(=O)CC)ccc2OC[C@H]1C -9.49% [at 1.95 µM]
C[C@H]1CN([C@@H](C)CO)S(=O)(=O)c2ccc(C#CC3CC3)cc2O[C@@H]1CN(C)Cc1ccncc1 47%
C[C@@H]1CN([C@@H](C)CO)C(=O)c2c(c3ccccc3n2C)-c2ccccc2CO[C@@H]1CN(C)Cc1cccc(C(=O)O)c1 -12.2% [at 8 µM]
Cc1ccc(F)cc1S(=O)(=O)N[C@H]1CCN(Cc2ccc(OC(C)C)cc2)C1 21.6%
COc1ccc(CN(C)C[C@@H]2Oc3c(NC(=O)Nc4ccc(C(F)(F)F)cc4)cccc3C(=O)N([C@@H](C)CO)C[C@H]2C)cc1 38%
COc1ccc(CN(C)C[C@H]2Oc3c(NC(=O)Nc4ccc(C(F)(F)F)cc4)cccc3C(=O)N([C@@H](C)CO)C[C@@H]2C)cc1 32.3% [at 8 µM]
COc1cccc(S(=O)(=O)N[C@@H]2CC[C@H](CCN)O[C@@H]2CO)c1 -11.8% [at 1.95 µM]
CNC[C@@H]1Oc2cc(C#CCC3CCCC3)ccc2S(=O)(=O)N([C@H](C)CO)C[C@H]1C 18.8% [at 8 µM]
CCS(=O)(=O)Nc1ccc2c(c1)C(=O)N(C)C[C@H](OC)[C@H](C)CN(C)[C@H](C)CO2 -7.51% [at 1.95 µM]
CCCC#Cc1ccc2c(c1)O[C@H](CN(C)Cc1ccncc1)[C@@H](C)CN([C@@H](C)CO)S2(=O)=O 18.4%
CO[C@@H]1CN(C)C(=O)c2ccc(NC(=O)C3CCC3)cc2OC[C@@H](C)N(S(=O)(=O)c2ccc(Cl)cc2)C[C@H]1C -9.7% [at 2.1 µM]
